Test results: the supplement of paper PMC7156485

Test system: HCC1569
Assay: H1.0 immunofluorescence intensity relative to DMSO (% of DMSO); higher = stronger H1.0 induction, active = 140 or more
Details: concentration: 10 µM; 24 h
How it was run: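 For HCC1569 and TDF cells, compounds at 10 µM were applied for 24 h at 37 °C in triplicate in 384-well plates. Cells were fixed in 3.7% formaldehyde, stained for H1.0 and with DAPI, and imaged at ×10 over six fields per well. The endpoint, H1.0 nuclear intensity or cell number, is shown as percent of the plate control using the median of replicates. Positional effects were smoothed for HCC1569 only.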
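Further: TDF is a line of transformed human dermal fibroblasts of mesenchymal origin.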

H1.0 immunofluorescence intensity, active:
CCOc1cc2ncnc(Nc3cccc(Br)c3)c2cc1OCC [Compound 56] 144
CC(C)c1[nH]n(-c2c(Cl)cccc2Cl)c2nc(Cc3ccc(OCCO)cc3)nc(=O)c1-2 [Cdk/Crk Inhibitor] 143
Nc1ccc(C(=O)Nc2cccc(-c3nc(N4CCOCC4)c4oc5ncccc5c4n3)c2)cn1 [PIKfyve Inhibitor] 151

H1.0 immunofluorescence intensity, inactive:
CC(C(=O)O)c1ccc(CC2CCCC2=O)cc1 (stereo not given) [loxoprofen] 92.6
NC(N)=NC(CCC(=O)O)C(=O)O (stereo not drawn) [alpha-Guanidinoglutaric acid] 86.2
O=C1OC(=CBr)CCC1c1cccc2ccccc12 (stereo not given) [Bromoenol lactone] 112
CN1CCN(c2c(F)cc3c(=O)c(C(=O)O)cn4c3c2SCC4)CC1 [Rufloxacin] 95.2
Cc1nc(C(=O)N2CCC[C@H]2Cc2nnc(-c3ccccc3)o2)c(-c2ccccc2F)s1 95.5
CCCCCN(CCCCC)C(=O)C(CCC(=O)O)NC(=O)c1ccc(Cl)c(Cl)c1 (stereo not given) [Lorglumide] 96.4
CCCCCC=CCC(O)C=CC=CC=CC(O)CCCC(=O)O [5(S),12(R)-DIHETE all trans] 101
O=[N+]([O-])c1cccc2c(Br)[nH]nc12 [3-Bromo-7-nitroindazole] 91.9
Cc1cnc(-c2cnc(NCCNc3ccc(C#N)cn3)nc2-c2ccc(Cl)cc2Cl)[nH]1 112
CN1CCCC1c1cccnc1.O=C(O)C(O)C(O)C(=O)O.O=C(O)C(O)C(O)C(=O)O (single isomer, unassigned; (-)) [(-)-Nicotine hydrogen tartrate salt] 99.2
Clc1ccc(C(Cn2ccnc2)OCc2csc3c(Cl)cccc23)c(Cl)c1.O=[N+]([O-])O (stereo not given) 119
CC(C)Cc1ccc(C(C)C(=O)NO)cc1 (stereo not given) [Ibuproxam] 95.2
Cl.NCC1OC(C23CC4CC(CC(C4)C2)C3)Cc2c1ccc(O)c2O (stereo not given) 129
NCC1OC(OC2C(CO)OC(OC3C(O)C(N)CC(N)C3OC3OC(CO)C(O)C(O)C3N)C2O)C(N)C(O)C1O.O=S(=O)(O)O (stereo not given) [Paromomycin sulfate] 101
CCCCCCCCC=CCCCCCCCCCCCCC(=O)O [14(Z)-Tricosenoic acid] 101
CCN(CC)CCCC(C)Nc1ccnc2cc(Cl)ccc12 (stereo not given) [Chloroquine] 93.6
Cc1cc(C)c(NC(=O)CC(CC(=O)[O-])c2cccc3ccccc23)c(C(=O)N2CCC3(CCCC3)CC2)c1.[Na+] (stereo not given) 99.8
C[N+](C)(C)CCOC(=O)CCC(=O)OCC[N+](C)(C)C.[Cl-].[Cl-] [Succinylcholine chloride] 84.7
c1ccc(-c2ccc(C(c3ccccc3)n3ccnc3)cc2)cc1 (stereo not given) [Bifonazole] 122
COc1cc(Br)c(S(=O)(=O)Nc2ccc(Cl)c(O[C@@H]3CCN(C)C3)c2)cc1OC 137
Cn1cnc2c(NCc3ccccc3)nc(NCCO)nc21 [Olomoucine] 94.1
C[C@@H](Nc1ncnc2[nH]c(-c3ccc(O)cc3)cc12)c1ccccc1 139
CN(C)CCOC(=O)COc1ccc(Cl)cc1.Cl [Centrophenoxine hydrochloride] 107
C=CC1CN2CCC1CC2C(O)c1ccnc2ccc(OC)cc12.Cl.O.O (stereo not given) 92.6
CC1(C)CCC(C)(C)c2cc(C(=O)Nc3ccc(C(=O)O)cc3)ccc21 109
Cc1cc(C)c(S(=O)(=O)Nc2cccc(C(F)(F)F)c2)c(C)c1 104
NC(N)=NC(=O)c1nc(Cl)c(N2CCCCCC2)nc1N [5-(N,N-hexamethylene)amiloride] 100
CNCCC(Oc1ccccc1OC)c1ccccc1.Cl (stereo not given) [Nisoxetine hydrochloride] 101
CCCCCCCC(=O)OCC(CO)OC(=O)CCCCCCC (stereo not given) [1,2-Dioctanoyl-SN-glycerol] 98.6
CC(Oc1c(Cl)cccc1Cl)C1=NCCN1.Cl (stereo not given) [Lofexidine.HCl] 96.1
CC1=C(CC(=O)O)c2cc(F)ccc2C1=Cc1ccc(S(C)(=O)=O)cc1 [Sulindac sulfone] 103
Oc1cc(O)cc(/C=C/c2ccc(Br)cc2)c1 [5-[(E)-2-(4-bromophenyl)ethenyl]-1,3-benzenediol] 127
COc1ccc(/C=C2\COc3ccc(C)cc3C2=O)cc1O 134
COc1ccc2c3c1OC1CC(O)C=CC31CCN(C)C2 (stereo not given) [Galanthamine] 94.8
CON=C(C(=O)NC1C(=O)N2C(C(=O)[O-])=C(CSc3nc(=O)c([O-])nn3C)CSC12)c1csc(N)n1.[Na+].[Na+] (stereo not given) [Ceftriaxone sodium] 94
CCCCCC=CCC=CC=CC=CC(SCC(N)C(=O)O)C(O)CCCC(=O)O (stereo not given) [Leukotriene E4] 102
COC(=O)Nc1nc2ccc(C(=O)c3ccccc3)cc2[nH]1 [Mebendazol] 127
